CYP2C9 activ: increases human cytochrome P450 2C9 activity. hit rate 1.4% among 96,000. recombinant CYP2C9, luciferin-H conversion, luminescence; active compounds read high; factor 1 = untreated enzyme, 0 = blocked. activation factor at 5 µM. P11712;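 active means activation factor of 2 or more for CYP2C9 at a 5 µM dose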;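 further: 0 = sulfaphenazole-blocked wells and 1 = vehicle-only wells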
CYP2C19 activ: activators of human cytochrome P450 2C19. P33261. recombinant CYP2C19, luciferin-H EGE luminescence; active compounds read high; 0 = fully inhibited enzyme, 1 = untreated enzyme. activation factor at 5 µM. 96,000 tested, under 10 active;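 active means activation factor of at least 2 at 5 µM in the primary screen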;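 further: 0 = wells with 2.5 mM tranylcypromine and 1 = vehicle-only wells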
Target sequence (P33261 whole entry, looked up): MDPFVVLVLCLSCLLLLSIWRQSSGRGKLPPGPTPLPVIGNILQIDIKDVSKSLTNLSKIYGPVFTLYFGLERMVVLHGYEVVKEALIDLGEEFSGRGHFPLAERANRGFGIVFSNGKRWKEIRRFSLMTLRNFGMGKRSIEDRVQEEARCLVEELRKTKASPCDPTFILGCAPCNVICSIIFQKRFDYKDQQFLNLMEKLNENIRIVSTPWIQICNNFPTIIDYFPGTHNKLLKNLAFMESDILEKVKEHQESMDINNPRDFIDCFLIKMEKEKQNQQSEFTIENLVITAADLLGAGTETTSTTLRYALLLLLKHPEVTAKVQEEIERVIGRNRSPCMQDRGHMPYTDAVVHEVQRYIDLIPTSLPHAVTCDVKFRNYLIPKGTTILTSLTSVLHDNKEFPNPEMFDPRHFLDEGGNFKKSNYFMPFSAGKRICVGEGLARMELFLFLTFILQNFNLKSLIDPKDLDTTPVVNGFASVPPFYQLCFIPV
PLAP act: human PLAP activation. P05187. hit rate 1.2% among 96,000. activation fold at 20 µM. purified PLAP enzyme, luminescent substrate read-out; active compounds read high; in the data active means activation fold above about 2
CYP2C19 inh: human CYP2C19 inhibition; hit rate 21% among 96,000; inhibition, % at 5 µM; CYP2C19 Supersomes, luciferin-H EGE luminescence, 30 min; P33261;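 active means CYP2C19 inhibition above a set limit at 5 µM in the primary screen, cut at about 50% in these data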;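 further: plate controls were negative control wells for no effect and 2.5 mM tranylcypromine positive control for full effect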
CYP2C9 inhib: human CYP2C9 inhibition; P11712; CYP2C9 Supersomes, luciferin-H conversion, luminescence; inhibition, % at 5 µM; hit rate 20% among 96,000; AID 777;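 active means blocking of liver enzyme CYP2C9 beyond about 50% at 5 µM, limit read from the data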
* marks the source's active call; other numbers are inactive results; nt = not tested or not shown. Compounds with a hit are over-represented: about 31% of the library has one in this group of screens.

SMILES | CYP2C9 activ | CYP2C19 activ | PLAP act | CYP2C19 inh | CYP2C9 inhib
CN(c1ccc(C(=O)N2CCCCC2)cc1)S(=O)(=O)c1ccccc1 | 0.8 | 0.9 | 1 | 12.8 | 23.1
COc1ccc(/C=N\NC(=O)CCN2CCN(c3ccccc3)CC2)cc1OC | 1.1 | 1.1 | 1.2 | -10.2 | -13.5
NCCCCCc1nnc(SCc2ccccc2Cl)o1 | 0.8 | 0.3 | 1 | 72.0* | 15.1
COc1cc(OC)c(NC(=S)Nc2cccc(C(C)=O)c2)cc1Cl | 0.7 | 0.5 | 1 | 54.3* | 34.2
CCOC(=O)/C(=C\c1cccnc1)C(=O)c1cc(C(C)=O)c(Nc2ccccc2)s1 | 0 | 0.3 | 1.4 | 65.0* | 99.8*
Cc1cc(C(=O)CSc2nc3ccccc3[nH]2)c(C)n1CC1CCCO1 (centres undefined) | 0.4 | 0.5 | 1.4 | 54.2* | 56.5*
COc1ccc(C(=O)N2c3ccccc3C(=O)OC2c2ccc3c(c2)OCO3)cc1 (centres undefined) | 0.2 | 0.2 | 1.5 | 83.3* | 80.9*
Fc1ccc(CSc2nnc(Cc3sc(-c4ccccc4)nc3-c3ccccc3)o2)cc1 | 0.3 | 0.9 | 0.7 | 14.6 | 72.4*
COc1ccc(N2CCN(C(=O)COc3ccccc3)CC2)cc1 | 0.9 | 0.9 | 1.1 | 5.3 | 9.3
Cc1ccc(CNc2ccc(N3CCOCC3)c(C(=O)O)c2)s1 | 1.1 | 1 | 1.5 | -4.8 | -6.4
COc1cccc(/C=N\NC(=O)c2sc(N)nc2C)c1OC | 1 | 1 | 1 | 3.5 | 2.3
COc1cc(C2CC(=O)NC(SCC(=O)Nc3ccccc3C)=C2C#N)ccc1O (centres undefined) | 1.2 | 0.6 | 1.1 | 40.8 | -15.3
Nc1ccccc1-c1nnc(SCc2ccccc2Cl)[nH]c1=O | 0.1 | 0.6 | 1.4 | 43.2 | 87.6*
O=C(NC1c2ccccc2-c2ccccc21)N1CCOCC1 | 1.1 | 0.9 | 0.9 | 10.2 | -7.8
Cc1cc(C)n2nc(CC(=O)NC3CCCCCC3)nc2n1 | 1.2 | 1.1 | 1.1 | -14.4 | -18.4
CCC(C)(C(=O)NC1CCCC1)N(C(=O)c1cnccn1)c1c(C)n(C)n(-c2ccccc2)c1=O (centres undefined) | 1.1 | 1.1 | 0.9 | -14.3 | -11.7
COC(=O)C(NC(=O)c1ccc(Cl)cc1)(Nc1nc(C)cs1)C(F)(F)F (centres undefined) | 0.8 | 0.3 | 1 | 73.6* | 16.8
COc1cc(-c2csc(C)n2)ccc1O | 1.1 | 0.9 | 0.9 | 6.0 | -13.4
O=C(OCC1COc2ccccc2O1)c1c(F)cccc1F (centres undefined) | 0.2 | 0 | 0.7 | 96.9* | 83.7*
O=C(Nc1nc(-c2ccccc2)cs1)c1cccnc1 | 0.6 | 0.3 | 0.7 | 67.0* | 36.6
O=C(C1CCN(S(=O)(=O)c2cccc3nsnc23)CC1)N1CCn2c1nc1ccccc12 | 1.1 | 0.5 | 1.1 | 49.9 | -11.0
c1ccc2c(c1)[nH]c1nc3nncn3nc12 | 1 | 1 | 1 | -1.0 | -3.3
Cc1oc2c(c1C(=O)Nc1cccc(C(=O)O)c1)CCCC2 | 0.8 | 1.1 | 1.1 | -5.7 | 17.5
CCC(CC)NC(=O)Cc1ccccc1OC | 0.9 | 0.2 | 0.8 | 77.9* | 11.8
Cc1ccc2cccc(NC(=S)NC(=O)c3ccccc3)c2n1 | 2.7* | 0.8 | 1 | 16.0 | -168.0
SMILES | CYP2C9 activ | CYP2C19 activ | PLAP act | CYP2C19 inh | CYP2C9 inhib
COc1ccc(CN(C(=O)CSc2nnc(-c3ccc(F)cc3)o2)c2ccc(F)cc2)cc1 | 0.3 | 0.5 | 1.1 | 54.2* | 67.9*
CC(=O)Nc1ccc(S(=O)(=O)N(C)CC(=O)Nc2ccccc2N2CCOCC2)cc1 | 1.3 | 0.9 | 0.8 | 13.1 | -33.9
COc1ccc(CNC(=O)C2CSC(=O)C2)cc1 (centres undefined) | 1 | 1.1 | 0.8 | -7.8 | -4.0
COc1cc(C2C(C#N)=C(N)Oc3n[nH]c(C)c32)cc2c1OCO2 (centres undefined) | 0.4 | 0.5 | 2* | 54.8* | 63.0*
CCOC(=O)C1C(=O)OC(C)(C)C1C(C)C(=O)c1ccccc1 (centres undefined) | 0.7 | 0.3 | 0.9 | 72.7* | 28.4
CC(C)CCn1cnc2c(NCc3ccccc3)ncnc21 | 0.8 | 0.9 | 0.8 | 5.6 | 16.8
CCCCC(=O)Nc1ccc(C(=O)Nc2nc(CC(=O)OCC)cs2)cc1 | 0.3 | 0.8 | 0.9 | 22.0 | 68.5*
O=C(CCc1nc2ccccc2[nH]c1=O)OCC(=O)c1cccc2ccccc12 | 1.1 | 1.1 | 1.1 | -5.4 | -12.9
CC(=O)Nc1ccc(NC(=O)CSc2ncnn2-c2ccccc2)cc1 | 0.8 | 0.7 | 1 | 27.5 | 24.3
Cc1cccc(N2C(=O)N(c3ccccc3C)C3CS(=O)(=O)CC32)c1 (centres undefined) | 0.9 | 0.7 | 1.2 | 27.4 | 12.1
CC(C)c1ccc(NC(=S)NCc2cccs2)cc1 | 0.7 | 0.6 | 0.5 | 42.0 | 31.9
COc1ccc2c(C)nc(Nc3nc(C)cc(C)n3)nc2c1 | 0.9 | 1 | 1.2 | 1.1 | 6.1
CC1(C)C(=O)OC(C(=O)c2ccc(C(C)(C)C)cc2)C(C)(C)C1=O (centres undefined) | 0.6 | 0.9 | 1 | 5.3 | 39.5
CCCc1noc2c1/C(=N\O)CC(CC(C)SCC)C2 (centres undefined) | 0 | 0.3 | 1.2 | 72.6* | 98.0*
COc1ccc(CNC(=O)CN(Cc2ccccc2)S(=O)(=O)c2ccc(Cl)cc2)cc1 | 0 | 0 | 1.4 | 99.5* | 96.1*
CCCCCCSC1=C(C#N)C(c2ccc(C)o2)CC(=O)N1 (centres undefined) | 0.5 | 0.8 | 0.7 | 19.0 | 47.0
COc1ccccc1N1C(=O)CCC1(C#N)c1ccc(Br)cc1 (centres undefined) | 0.3 | 0.4 | 1.4 | 59.4* | 68.6*
COc1ccc2c(c1OC)C(=O)N1N=C(c3ccccc3)CC21 (centres undefined) | 1.2 | 0.8 | 1 | 19.4 | -21.9
Cc1ccc(S(=O)(=O)C2(C(=O)Nc3cccc(F)c3)CC2)cc1 | 0.6 | 0 | 0.8 | 95.4* | 38.8
CCSc1nc2c(c(=O)[nH]1)C(c1ccncc1)C(C(=O)OC)=C(C)N2 (centres undefined) | 0.5 | 0.2 | 0.9 | 76.3* | 51.6*
Cc1cc(N)n(-c2ncnc3scc(-c4ccccc4)c23)n1 | 0.8 | 0.9 | 0.9 | 9.8 | 16.6
CC(C)(C)c1csc(NC(=O)c2ccc3nccnc3c2)n1 | 0.7 | 0.9 | 1.1 | 9.8 | 33.7
Cc1cc(C)n(-c2nc(-n3nc(C)cc3C)c3c4c(sc3n2)COC(C)(C)C4)n1 | 0.6 | 0.3 | 1.5 | 72.4* | 38.3
COc1ccc(S(=O)(=O)N2CC3CCCN3c3ccc(C(F)(F)F)cc32)cc1 (centres undefined) | 0.7 | 0.3 | 0.7 | 73.4* | 31.8
CCn1c(=O)n(CC(=O)Nc2cc(OC)ccc2OC)c(=O)c2ccccc21 | 0.7 | 0.8 | 0.9 | 22.1 | 27.7
CCOc1ccc(/C=N/NC(=O)Cc2csc(Nc3cccc(C(F)(F)F)c3)n2)cc1 | 0.8 | 0.9 | 1.6 | 8.4 | 22.6
COc1cc(C)c(S(=O)(=O)NCc2ccc3c(c2)OCO3)cc1C | 0.2 | 0 | 0.6 | 99.6* | 83.9*
